# Results from PubChem BioAssay AID748 (Sanford-Burnham Center for Chemical Genomics, 2007).
# Hit rate of the full screen: of about 96,000 compounds, about 100 (0.1%) were called active.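 How the source made its calls: active means displacement above 50% at 20 µM plus a fluorescence interference ratio under 1.5; inactive means the rest.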 What follows is part of a selection rich in actives, with near analogues and random picks from the rest. Measured potencies and affinities stand elsewhere.
# Molecular target: Bcl-2-like protein 10 (Homo sapiens) (UniProt Q9HD36)
# Assay: Bcl-B/TR3 peptide binding disruption – biochemical, fluorescence polarization, FITC-TR3 peptide, selectivity assay for Bfl-1 inhibitor project, primary screen (AID 748);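 further: plate controls were wells without compound for no effect and wells lacking Bcl-B protein for full effect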
# Conditions: FP displacement of FITC-TR3 peptide from Bcl-B; at 20 µM; stronger effect = higher value
row,SMILES,displacement
1,CC(C)CN(C(=O)COC(=O)c1ccc2c(c1)NC(=O)CS2)C1CCS(=O)(=O)C1 (configuration not stated),8.5% (inactive)
2,COc1cccc(NC(=O)c2cnsn2)c1,6.3% (inactive)
3,Cc1cc(C)n(C(=O)CCN2C(=O)c3ccccc3C2=O)n1,-3.1% (inactive)
4,O=C(Nc1ccc(F)cc1F)c1noc2c1CCC2,46.1% (inactive)
5,C=CCn1c(C)cc(C(=O)CSc2nnc(NC(C)C)s2)c1C,-5.7% (inactive)
6,CCC(=O)Nc1ccc2nc(SCC(=O)N3CCCC3)sc2c1,5.1% (inactive)
7,CCOc1ccc(C(c2c(C)[nH][nH]c2=O)c2c(C)[nH][nH]c2=O)cc1OC,8.5% (inactive)
8,COc1ccc2c(c1)c(=O)oc1c(C)c(OCC(=O)N3CCc4ccccc4C3)ccc12,17.9% (inactive)
9,CCOC(=O)c1c(COC(=O)c2ccco2)nc2ccccc2[n+]1[O-],-4.9% (inactive)
10,Cc1ccc2c(c1C)NC(C)CC2C (configuration not stated),-4.5% (inactive)
11,CC1(C)OC(=O)C2(Cc3ccccc3N3CCCCC32)C(=O)O1 (configuration not stated),3.5% (inactive)
12,CC(C)CC(=O)c1c[nH]c(C(=O)NCCCn2ccnc2)c1,0% (inactive)
13,O=C(Nc1ccccc1C(=O)N1CCOCC1)c1noc2c1CCCC2,-1.4% (inactive)
14,Cc1cccc(NC(=O)CSc2nnc(-c3ccco3)c(-c3ccco3)n2)c1C,37.3% (inactive)
15,Cc1ccc(S(=O)(=O)NC(=O)c2cc(C)n(CCCN3CCOCC3)c2C)cc1,8.5% (inactive)
16,Cc1c(N2C(=O)c3cccc4cccc(c34)C2=O)c(=O)n(-c2ccccc2)n1C,-13.8% (inactive)
17,O=C1CCCN1c1ccc(Br)cc1,-0.3% (inactive)
18,O=C(CCc1nc2ccccc2s1)OCC(=O)N1CCN(C(=O)c2ccco2)CC1,-8% (inactive)
19,CC(C)Nc1nnc(SCC(=O)Nc2ccc(F)cc2)s1,1.5% (inactive)
20,CC(=O)N1CCn2c3c(c(=O)c4cc(C)ccc42)CCC31 (configuration not stated),4.4% (inactive)
21,Cc1ccc(C)c(NC(=O)C2C(c3ccccc3)C2(Cl)Cl)c1 (configuration not stated),-7.6% (inactive)

row,SMILES,displacement
1,Cc1cccc(-n2nnc(C(=O)NCc3ccc4c(c3)OCO4)c2N)c1,-4.7% (inactive)
2,CSc1ccc(S(=O)(=O)Nc2ccc3c4c(cccc24)CC3)cc1,0.8% (inactive)
3,CCCC(=O)N1CCN(c2ccc(NC(=O)c3ccc(OCC)c([N+](=O)[O-])c3)cc2)CC1,-1.6% (inactive)
4,O=S(=O)(c1ccccc1)N1CCSC1c1ccco1 (configuration not stated),-4.6% (inactive)
5,COC(=O)c1ccc(N2CCC(C)CC2)c(N)c1,-13.4% (inactive)
6,O=C(O)c1cc(-c2ccco2)nc2ccccc12,18.6% (inactive)
7,CN(C)c1ccc2c(O)cc(=O)n(C)c2c1,13% (inactive)
8,Cc1nnc2n(Cc3ccccc3)c(=O)c3c4c(sc3n12)COC(C)(C)C4,4.4% (inactive)
9,CCOC(=O)c1nn(-c2ccccc2)c(=O)c2c(N)scc12,-1.6% (inactive)
10,O=C(c1coc(=O)c(Br)c1)N1CCCc2ccccc21,18% (inactive)
11,c1ccc(CSc2n[nH]c(-c3ccco3)n2)cc1,-8.3% (inactive)
12,Cc1ccc(S(=O)(=O)N2CCN(C3CCN(Cc4ccccc4)CC3)CC2)cc1,6.6% (inactive)
13,Oc1ccc(C2=Nn3c(nnc3-c3ccco3)SC2)cc1O,56.6% (active)
14,O=C(Nc1ccc(N2CCCCC2)cc1)c1ccccc1,-3.3% (inactive)
15,CC1CCCN(c2oc(-c3cccc4ccccc34)nc2C#N)C1 (configuration not stated),6.4% (inactive)
16,CS(=O)(=O)Nc1ccccc1C(=O)Nc1ccc2c(c1)OCCO2,-6.4% (inactive)
17,O=c1[nH]c(NC2CCCCC2)nnc1Cc1ccccc1,-7% (inactive)
18,O=C1CC(Cc2ccccc2)C(=O)N1Cc1ccco1 (configuration not stated),0% (inactive)
19,O=C(O)Cn1nc2ccccc2n1,3.4% (inactive)
20,CCC(C)(C)n1nnnc1C(c1ccc2ncccc2c1)N1CCN(c2nc3ccccc3s2)CC1 (configuration not stated),-13.1% (inactive)
21,c1coc(-c2nnc3sc(-c4cccs4)nn23)c1,4.7% (inactive)

row,SMILES,displacement
1,c1coc(CNc2c3c(nc4ccccc24)CCC3)c1,26.6% (inactive)
2,O=C(CNC(=O)c1ccco1)NCC(=O)OCc1ccccc1Br,-3.7% (inactive)
3,O=C(Nc1cccnc1)c1c(F)cccc1F,7.8% (inactive)
4,CC1Cc2nc(SCC(=O)NC3CCCCC3)n(C)c(=O)c2S1 (configuration not stated),-2.6% (inactive)
5,Cc1ccc(NC(=O)c2nc[nH]c2C(=O)Nc2ccc(C)cc2)cc1,4% (inactive)
6,CC(=O)c1ccc(NC(=O)c2noc3c2CCCCC3)cc1,-0.9% (inactive)
7,CCOC(=O)c1[nH]c2cc3c(cc2c1NC(=O)CN1CCCCC1C)OCO3 (configuration not stated),9.5% (inactive)
8,Cc1cc(-c2nnc(-c3cc4ccccc4oc3=O)o2)c(C)n1-c1ccccc1,2.6% (inactive)
9,Cc1ccc(NC(=O)CSc2nnc(-c3ccc(S(=O)(=O)N4CCOCC4)cc3)n2C)cc1,0.6% (inactive)
10,CCS(=O)(=O)/N=C(\N)c1ccccc1,2.5% (inactive)
11,COc1ccc(CCNC(=O)c2c(-c3ccccc3)noc2C)cc1OC,-0.3% (inactive)
12,Cc1nn(-c2ccccc2)c(Cl)c1/C=N/Nc1ccc(S(=O)(=O)Nc2ccccc2C(=O)O)cc1[N+](=O)[O-],62.4% (active)
13,COC(=O)C1Sc2[nH]c(=O)sc2C2c3ccccc3OC(=O)C12 (configuration not stated),0% (inactive)
14,CSCCC(NC(=O)c1ccco1)C(=O)OCC(=O)Nc1ncc(Cl)c(C)c1Cl (configuration not stated),14.7% (inactive)
15,CC(=O)Nc1cc(S(=O)(=O)Nc2ccccc2C)c(C)cc1C,-3.3% (inactive)
16,CC(=O)c1c(COC(=O)c2ccco2)nc2ccccc2[n+]1[O-],68.3% (active)
17,CC(C(=O)OCC(=O)Nc1ncc(Cl)cc1Cl)N1C(=O)c2ccccc2C1=O (configuration not stated),21.3% (inactive)
18,CCC1CCCCN1C(=O)COC(=O)c1n[nH]c2ccccc12 (configuration not stated),-6% (inactive)
19,Cc1cc(C)n(-c2ccc(C(=O)Nc3ccc4c(c3)OCO4)cc2)n1,-4.8% (inactive)
20,O=c1oc2c3c4c(cc2c2c1CCC2)OCCN4CCC3,49.8% (inactive)
